Rows were chosen to be rich in hits. Some 3.5% of all compounds tested hit in one or more screens of this group.
GPR151 activ – activators of human GPR151; Q8TDV0; PathHunter beta-arrestin GPR151 cells, luminescence; activation, % at 11.2 µM; 650,000 compounds, 1% hits; AID 1508602; in the data active means activation above about 4.9%;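 further: 0% = median of compound wells and 100% = cells with positive control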
Target sequence (Q8TDV0 whole entry, looked up): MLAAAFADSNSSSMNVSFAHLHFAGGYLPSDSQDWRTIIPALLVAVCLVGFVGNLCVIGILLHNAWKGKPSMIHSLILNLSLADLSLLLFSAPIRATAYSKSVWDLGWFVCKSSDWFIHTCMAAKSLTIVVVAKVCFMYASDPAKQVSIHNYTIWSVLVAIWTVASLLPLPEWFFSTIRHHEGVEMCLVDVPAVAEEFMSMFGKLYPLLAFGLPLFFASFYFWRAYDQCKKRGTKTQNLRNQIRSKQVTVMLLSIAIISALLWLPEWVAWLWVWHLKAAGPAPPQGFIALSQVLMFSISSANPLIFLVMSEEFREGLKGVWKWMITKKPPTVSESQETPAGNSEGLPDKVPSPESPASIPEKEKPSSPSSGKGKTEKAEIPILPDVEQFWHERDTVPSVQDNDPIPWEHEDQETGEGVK
TEAD-YAP inh – TEAD-YAP interaction inhibition; HEK-TIYL cells, TEAD-Gal4/YAP UAS-luciferase luminescence; inhibition, % at 9.12 µM; 640,000 compounds, 1.4% hits; in the data active means inhibition above about 32%;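 further: 0% = median of test compound wells and 100% = reference inhibitor wells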
FBW7 activator – human FBW7 E3 ligase activation, primary screen | Q969H0 | AlphaScreen FBW7–phospho-cyclin E peptide binding, activator screen | normalized activity (activation), % at 26.1 µM | 650,000 compounds, 0.13% hits | AID 1259310; in the data active means normalized activity above about 1.9%;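 further: purified mutant Fbw7 with reduced substrate affinity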
MITF inh – inhibitors of human MITF; O75030; inhibition, % at 2.6 µM; AlphaScreen MITF homodimerization, bead proximity signal; 650,000 compounds, 0.91% hits; in the data active means inhibition above about 50%;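 further: 0% = vehicle wells with protein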
* = called active by the depositor; ! = a repeat was not active.

How did O=C(Oc1cccc2cccnc12)c1ccc(F)cc1 do in these assays?
GPR151 activ: 1; TEAD-YAP inh: -5; FBW7 activator: 0; MITF inh: 14

Results for c1cc2c(cc1-c1cnc3ccc(NC4CCOCC4)nn13)OCO2 ?
GPR151 activ: 0; TEAD-YAP inh: 54*; FBW7 activator: 0; MITF inh: -28

How did CCOC(=O)c1c(NC(=O)c2ccc(C)o2)sc(C(C)=O)c1C do in these assays?
GPR151 activ: 1; TEAD-YAP inh: -6; FBW7 activator: 0; MITF inh: 0

Results for CCC(=O)N1CCc2cc(S(=O)(=O)Nc3ccc(OC)c(Cl)c3)ccc21 ?
GPR151 activ: 0; TEAD-YAP inh: 31; FBW7 activator: 0; MITF inh: 19

What do the screens show for `Cc1cccc(/C=N/NC(=O)Cc2cccc3ccccc23)c1O`?
GPR151 activ: 0; TEAD-YAP inh: -3; FBW7 activator: 0; MITF inh: 1

How did N#Cc1ccccc1NC(=O)CSc1ccc([N+](=O)[O-])cn1 do in these assays?
GPR151 activ: -1; TEAD-YAP inh: 11; FBW7 activator: 0; MITF inh: 23

How did CC(=O)Oc1ccc2cc(NC(=O)c3ccc(C)cc3)c(=O)oc2c1 do in these assays?
GPR151 activ: 0; TEAD-YAP inh: 52*; FBW7 activator: 0; MITF inh: 9

How did COc1cc(S(=O)(=O)NCc2ccncc2)ccc1Cl do in these assays?
GPR151 activ: 3; TEAD-YAP inh: 40*; FBW7 activator: 0; MITF inh: 17

What do the screens show for `CC(NC(=O)C(=O)N/N=C/c1ccc(F)cc1)c1ccccc1` (stereo unspecified)?
GPR151 activ: 2; TEAD-YAP inh: 2; FBW7 activator: 0; MITF inh: -3

How did CC(C)NC1CCC(Nc2cc(Nc3ccccc3C(N)=O)c(C(F)(F)F)cn2)CC1 (stereo unspecified) do in these assays?
GPR151 activ: -2; TEAD-YAP inh: 94*; FBW7 activator: 0; MITF inh: 9

Results for Cc1ccc(S(=O)(=O)Nc2ccc(Cl)c3cccnc23)cc1 ?
GPR151 activ: -1; TEAD-YAP inh: 58*; FBW7 activator: 0; MITF inh: -11

What do the screens show for `O=[N+]([O-])c1ccc(N2CCN(c3ccccc3)CC2)c2ncccc12`?
GPR151 activ: 1; TEAD-YAP inh: 4; FBW7 activator: 0; MITF inh: 3

Results for CN(C)CCNC(=O)c1cccc(-c2cnn3c(NCc4cccs4)ccnc23)c1 ?
GPR151 activ: 0; TEAD-YAP inh: 93*; FBW7 activator: 0; MITF inh: -1

How did Cc1cccc(/C=N/NC(=O)c2ccccn2)c1O do in these assays?
GPR151 activ: -6; TEAD-YAP inh: 55*; FBW7 activator: -2; MITF inh: 13

What do the screens show for `O=C1C2=C(C(c3ccc(Cl)cc3)=NCCN2)C(c2ccccc2)N1c1ccccc1` (stereo unspecified)?
GPR151 activ: 0; TEAD-YAP inh: -1; FBW7 activator: 0; MITF inh: 13

How did Clc1ccc(OCCCN2CCNCC2)c(Br)c1 do in these assays?
GPR151 activ: 0; TEAD-YAP inh: -2; FBW7 activator: 0; MITF inh: 39

Results for COC(CNS(=O)(=O)c1ccc(Oc2ccc(S(=O)(=O)NCC(OC)OC)cc2)cc1)OC ?
GPR151 activ: 2; TEAD-YAP inh: 49*; FBW7 activator: 0; MITF inh: -9

Results for Cc1ccc(Cn2c(NCCO)nc3c2c(=O)n(C)c(=O)n3C)cc1 ?
GPR151 activ: 0; TEAD-YAP inh: 42*; FBW7 activator: 0; MITF inh: -6

Results for Cc1cccc(Oc2ccc(NC(=O)c3ccccc3C(=O)O)cc2)c1C ?
GPR151 activ: 2; TEAD-YAP inh: 5; FBW7 activator: 0; MITF inh: 0

What do the screens show for `Cc1cc(OCCCN2CCNCC2)cc(C(C)C)c1`?
GPR151 activ: -1; TEAD-YAP inh: -4; FBW7 activator: 0; MITF inh: 38

How did CCOC(=O)c1ccc(P(C)(C)=O)cc1 do in these assays?
GPR151 activ: 1; TEAD-YAP inh: 3; FBW7 activator: 0; MITF inh: -8

How did CN1CCN(Cc2ccc(-c3ccccc3[N+](=O)[O-])o2)CC1 do in these assays?
GPR151 activ: -1; TEAD-YAP inh: -13; FBW7 activator: 0; MITF inh: 21

Results for COc1cc(C(=O)COC(=O)c2ccc(Cl)cc2N)cc(OC)c1OC ?
GPR151 activ: 0; TEAD-YAP inh: 53*; FBW7 activator: 0; MITF inh: 1

Results for O=C(NCCO)c1ccccc1-c1ccccc1 ?
GPR151 activ: 0; TEAD-YAP inh: 12; FBW7 activator: 0; MITF inh: 2

Results for Cc1cc(C)n(CCC(=O)Nc2ccc(F)cc2)n1 ?
GPR151 activ: 1; TEAD-YAP inh: 0; FBW7 activator: 0; MITF inh: 0

Results for COc1ccc2cc(CN(Cc3ccco3)C(=O)Nc3ccccc3OC)c(=O)[nH]c2c1 ?
GPR151 activ: -1; TEAD-YAP inh: 54*; FBW7 activator: 0; MITF inh: 16

How did Cc1cccc(C(=O)Nc2sc3c(c2C(=O)O)CCC3)c1 do in these assays?
GPR151 activ: -10; TEAD-YAP inh: 66*; FBW7 activator: 0; MITF inh: 46

How did CS(=O)(=O)c1ccc2nc(NC(=O)c3cc(Cl)ccc3[N+](=O)[O-])sc2c1 do in these assays?
GPR151 activ: 2; TEAD-YAP inh: 40*; FBW7 activator: 0; MITF inh: 14

How did Cc1ccccc1-c1cnnc(N(C)Cc2nc3ccc(F)cc3[nH]2)n1 do in these assays?
GPR151 activ: 0; TEAD-YAP inh: 0; FBW7 activator: 0; MITF inh: -4

What do the screens show for `COc1ccc(CCNc2ncnc3ccc(I)cc23)cc1OC`?
GPR151 activ: 4; TEAD-YAP inh: 74*; FBW7 activator: 0; MITF inh: 9

Results for COc1ccc(CCNc2nc(Nc3cnccn3)nc3c2ncn3-c2ccsc2)cc1 ?
GPR151 activ: 3; TEAD-YAP inh: 5; FBW7 activator: 0; MITF inh: 3

What do the screens show for `CC[n+]1ccc(/C=C/c2cccc(OC)c2OC)cc1`?
GPR151 activ: 0; TEAD-YAP inh: 34*; FBW7 activator: 0; MITF inh: 2

What do the screens show for `Cc1ccccc1NC(=O)c1ccc(F)c(S(=O)(=O)N2CCCC(C)C2)c1` (stereo unspecified)?
GPR151 activ: 2; TEAD-YAP inh: 5; FBW7 activator: 0; MITF inh: 5

Results for Cc1ccsc1-c1nc(CSCC(=O)NC2CC2)c(C)o1 ?
GPR151 activ: 1; TEAD-YAP inh: -6; FBW7 activator: 0; MITF inh: -40

What do the screens show for `N/C(=N\OC(=O)/C=C/c1ccccc1Cl)c1ccccn1`?
GPR151 activ: -6; TEAD-YAP inh: 74*; FBW7 activator: 0; MITF inh: -5

How did Cc1ccc(N(CC(O)CN2CCOCC2)S(=O)(=O)c2ccc([N+](=O)[O-])cc2)cc1 (stereo unspecified) do in these assays?
GPR151 activ: -1; TEAD-YAP inh: 9; FBW7 activator: 0; MITF inh: 5

What do the screens show for `Cc1ncc2c(NCCN(C)C)nc3ccccc3n12`?
GPR151 activ: 1; TEAD-YAP inh: 46*; FBW7 activator: 0; MITF inh: 11

Compound activity as filed in PubChem.
